Screening data from PubChem BioAssay.
A selection: hits, their analogues and other compounds. The true share with any hit is near 18%.
DT40 TDP1 no CPT: qHTS for Inhibitors of human tyrosyl-DNA phosphodiesterase 1 (TDP1): qHTS in cells in absence of CPT; DT40 Tdp1-/- hTDP1 cells, no CPT, ATP luminescence, 48 h; Potency, µM (doses to about 46.2 µM), without a hit: top-dose activity change, negative = growth inhibition, most hits filed as inhibitors; hit rate 15% among 420,000; AID 686978, 2013; also: potency is read from the fitted curve at half-maximal effect; nearly all actives have a fitted effect of over 55% in size
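Growth kinetics read by CellTiter-Glo luminescence after ≥48 hr at 37 °C. Cells: DT40 Tdp1-/- stably carrying human TDP1, 400 per well, compound exposure in the absence of CPT (DMSO vehicle).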
IL1B secr inh: qHTS for Inhibitors of Inflammasome Signaling: IL-1-beta AlphaLISA Primary Screen | THP-1 LPS/ATP IL-1B secretion, AlphaLISA, 16 h; hits give low values | activity change, % at 57.5 µM | hit rate 4.7% among 360,000; in the data active = activity change below about -50%; inconclusive = mostly about -30% to -49%
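THP-1 cells pretreated 1 hr with compounds (up to 57.5 uM final), then stimulated with LPS (250 ng/mL final) plus ATP (1.25 mM final); secreted IL-1B measured by AlphaLISA after 16 hr, decreased signal indicating inhibition.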
LDHA inh: qHTS assay for inhibitors of human lactate dehydrogenase; purified LDHA, NADH/diaphorase-resazurin fluorescence; hits give low values; activity change, % (values are at about 110 or 230 µM); hit rate 0.15% among 480,000; AID 1347041, 2019; in the data active = activity change below about -30%; inconclusive = mostly about -25% to -30%;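 also: plate controls were DMSO wells for no effect and wells without enzyme for full effect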
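Remaining NADH was detected by diaphorase (0.133 mg/mL) converting 37 µM resazurin to fluorescent resorufin, read at 0 and 20 minutes. The preceding 5-minute room-temperature reaction used 2 nM LDHA, 0.2 mM sodium pyruvate and 0.06 mM NADH at pH 7.4.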
Gal4-VP16 FLuc: VP16 counterscreen qHTS for inhibitors of ROR gamma transcriptional activity. Drosophila S2 Gal4-VP16 UAS-luciferase, luminescence, 20 h. Potency, µM (doses to about 53.6 µM), without a hit: at the highest dose activity, negative = inhibition, most hits filed as inhibitors. hit rate 3.5% among 310,000;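 also: Gal4-VP16 expression switched on by copper sulfate through the metallothionein promoter; potency is read from the fitted curve at half-maximal effect; nearly all actives have a fitted effect of over 50% in size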
RORg inh: qHTS for inhibitors of ROR gamma transcriptional activity; Drosophila S2 Gal4-RORgamma UAS-luciferase reporter, 20 h; Potency, µM (top dose mostly 53.6 µM), without a hit: top-dose activity change, negative = inhibition, most hits filed as inhibitors; hit rate 5.4% among 310,000; also: potency is read from the fitted curve at half-maximal effect; nearly all actives have a fitted effect of over 60% in size
Target sequence (P51450 whole entry, looked up, the tested form may be a part): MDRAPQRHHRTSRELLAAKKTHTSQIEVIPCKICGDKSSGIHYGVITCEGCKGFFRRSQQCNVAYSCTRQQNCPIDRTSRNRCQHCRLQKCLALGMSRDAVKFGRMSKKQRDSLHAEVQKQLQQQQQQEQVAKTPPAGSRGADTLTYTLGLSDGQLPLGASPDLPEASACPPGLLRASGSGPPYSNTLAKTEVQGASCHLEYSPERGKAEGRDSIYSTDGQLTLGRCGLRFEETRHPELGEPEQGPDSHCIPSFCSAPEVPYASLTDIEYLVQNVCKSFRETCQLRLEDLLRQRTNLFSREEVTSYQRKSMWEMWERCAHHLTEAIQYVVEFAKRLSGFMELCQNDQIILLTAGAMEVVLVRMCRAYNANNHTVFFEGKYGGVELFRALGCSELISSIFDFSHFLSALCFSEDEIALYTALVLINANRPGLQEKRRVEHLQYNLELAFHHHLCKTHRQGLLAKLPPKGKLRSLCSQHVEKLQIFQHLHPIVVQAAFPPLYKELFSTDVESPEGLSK
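Luciferase reporter read in Schneider cells carrying Gal4-RORγ (mouse) and UAS-Photinus luciferase; cells given compound 1 h before 700 uM copper sulfate induction, then incubated 20 h at ambient temperature.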
TDP1 cell CPT: qHTS for Inhibitors of human tyrosyl-DNA phosphodiesterase 1 (TDP1): qHTS in cells in presence of CPT; chicken DT40 Tdp1-/-;hTDP1 cells + 20 nM CPT, ATP luminescence, 48 h; Potency, µM (top dose mostly 46.2 µM), inactives show at the top dose activity change, negative = growth inhibition, actives largely listed as inhibitors; hit rate 12% among 420,000; AID 686979, 2013; also: potency is read from the fitted curve at half-maximal effect; nearly all actives have a fitted effect of over 55% in size
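Cell growth measured by CellTiter-Glo luminescence after a minimum 48 h, 37 C compound exposure with 20 nM CPT in Tdp1-knockout DT40 cells stably expressing hTDP1, seeded 400/well; qHTS titration format.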
* = called active by the depositor; ? = inconclusive; . = no result shown; [ ] = dose if it differs, or a comment. Unless noted, calls follow the shape of the dose curve; as a rule, active = well fitted curve in the direction sought with a large enough effect; inconclusive = small, poorly fitted or top-dose-only effect, or another doubt; inactive = no such curve, though single readings can be large; an effect the other way counts as inactive or inconclusive. Unless noted, % is scaled to controls: 0 for no effect and ±100 for the full control effect.

SMILES	DT40 TDP1 no CPT	IL1B secr inh	LDHA inh	Gal4-VP16 FLuc	RORg inh	TDP1 cell CPT
Nc1ccc2oc(-c3ccc4nc[nH]c4c3)nc2c1	10µM*	-20	-4	?	?	21µM*
Cc1ccc(C(=O)OCC(=O)c2c[nH]c3ccccc23)cc1S(=O)(=O)N1CCCCC1	18µM*	19	-5	-5%	?	23µM*
CCN(CC)C(=O)CSc1nc(-c2ccccc2F)nc2c1Cc1c(CO)cnc(C)c1O2	4.6µM*	.	-2	.	.	3.7µM*
Cc1ccc(CNC(=O)COC(=O)c2ccc(Cl)c(N)c2)cc1	-10%	23	-6	?	25%	23µM*
CC(/C=C/c1ccccc1)=N/NC(=S)NC1CCCCC1	.	.	2	.	.	.
CC(CCc1ccco1)NC(=O)c1ccc(S(C)(=O)=O)cc1 (stereo not drawn)	.	.	-2	.	.	.
COc1ccc(-c2nc(NC(=O)CCNC(=O)c3ccco3)sc2C)cc1	18µM*	-2	-3	-1%	?	23µM*
Cc1ccc2cc(C#N)c(SCC(=O)N3CCCc4ccccc43)nc2c1	-4%	0	0	-19%	-1%	13%
CCCN1CCC(=O)N(C(CSc2ccc(Br)cc2)CC(C)C)CC1 (stereo not drawn)	.	.	.	-8%	-2%	.
Cc1ccc(NC(=O)c2cc(-c3cccs3)nc3ccccc23)nc1	13µM*	?	2	21%	-23%	23µM*
Cc1ccc2cccc(OCCOc3ccc(C#N)cc3)c2n1	.	.	21	.	.	.
CCOc1ccc(NC(=O)C(Cc2ccccc2)N2C(=O)c3cccc4cccc(c34)C2=O)cc1 (stereo not drawn)	8.2µM*	93	-1	?	12%	12µM*
CCC/C(=C1/c2ccccc2C(=O)N1c1ccccc1)c1ccc(O[C@@H]2CCCCO2)cc1	16µM*	42	0	.	.	?
CCNc1nc(NCC)n2c(SCC(=O)Nc3cc(OC)ccc3OC)nnc2n1	-18%	-7	2	.	.	?
Cc1cccc(N=C2NN=C(c3c[nH]c(C(=O)N4CCCC4)c3)CS2)c1	.	.	1	.	.	.
Cc1cc(NC(=O)Cc2cccc(C(F)(F)F)c2)ccc1N1CCN(C)CC1	.	.	-2	.	.	.
Fc1ccc2nc3n(c2c1F)CCCCCC3	-7%	25	-10	-21%	11µM*	-2%
Cc1ccccc1-c1cc(=O)c2cc(NC(=O)c3cccnc3)ccc2o1	.	.	-5	.	.	.
CCOc1ccccc1NC(=S)NC1CCCCC1	?	-2	-7	-6%	15%	-16%
COc1cc(Nc2cccc(-c3ccccc3)n2)cc(OC)c1OC	?	20	10	.	.	18µM*
O=Cc1cccnc1SCc1ccccc1	1.5µM*	54	-10	.	.	2.3µM*
CCCCNC(=S)NC(=O)c1ccc(Cl)cc1Cl	?	5	1	?	16µM*	-27%
COc1cc(OC)cc(C(=O)NCc2ccc3c(c2)OCO3)c1	3%	10	-4	2%	28%	9%
CN(c1ccccc1)S(=O)(=O)c1ccc(Cl)c(C(=O)Nc2ccncc2)c1	16µM*	50	-1	.	.	18µM*
Cn1nc(C(=O)N2CCN(c3ccccc3Cl)CC2)c2ccccc2c1=O	.	.	4	.	.	.
SMILES	DT40 TDP1 no CPT	IL1B secr inh	LDHA inh	Gal4-VP16 FLuc	RORg inh	TDP1 cell CPT
O=C1/C(=C\c2ccc3c(c2)OCO3)CCC/C1=C/c1ccc2c(c1)OCO2	?	-16	-3	-8%	-28%	?
COCCNC(=O)CSc1cc(=O)n(C)c2cc(Cl)ccc12	4%	12	-5	-2%	-14%	24%
S=C(Nc1ccccc1)c1ccccn1	0.92µM*	0	0	2µM*	0.63µM*	0.65µM*
CC(C)Cn1c(=O)c(C(=O)N/N=C/c2cccc(F)c2)c(O)c2ccccc21	0.33µM*	21	0	0%	-10%	2.9µM*
COc1ccc(C(=O)NCC(c2ccc(N(C)C)cc2)N2CCc3ccccc32)cc1 (stereo not drawn)	8.2µM*	.	4	.	.	7.3µM*
COc1ccc(-c2ccc3c(c2)S(=O)(=O)c2cccc(C(=O)N4CCN(C5CCCCC5)CC4)c2C3=O)cc1OC	?	-18	1	.	.	18µM*
CCCN(CCC)C(=O)CSc1nc2ccccc2c(=O)n1C1CCCC1	13µM*	0	1	-8%[0.365 µM]	46%	13µM*
CCC(=O)c1ccc(OCC(=O)Nc2ccc(N3CCOCC3)cc2N2CCOCC2)cc1	-12%	-1	1	-5%	0%	-2%
Cc1ncc(CO)c2c1Oc1nc(-c3ccccc3)nc(SCC(=O)N3CCOCC3)c1C2	10µM*	-11	-3	-19%	-9%	18µM*
COc1ccc(C=NNC(=O)CCCC(=O)NN=Cc2ccc(OC)c(OC)c2)cc1OC	-29%	-1	-3	.	.	?
Cc1c(-c2nc(-c3ccncc3)no2)cccc1[N+](=O)[O-]	?	8	-3	-20%	23%	-17%
COc1ccccc1CNCc1ccc(OC)c2ccccc12	16µM*	-82*	-7	.	.	?
O=C(CC(=O)c1ccccc1)CC(O)(C=Cc1ccccc1)c1ccccc1 (stereo not drawn)	16µM*	-10	4	.	.	21µM*
CCN1CCN(C(=O)C2CCCN(S(=O)(=O)c3cccc4nsnc34)C2)CC1 (stereo not drawn)	18%	-23	-10	-6%	-1%	4%
